From article PMC7862700, “An all-to-all approach to the identification of sequence-specific readers for epigenetic DNA modifications on cytosine”

How the values were obtained:
Test in all cases: DAPPL (digital affinity profiling via proximity ligation, sequencing); 10 mM Tris-HCl pH 7.5, 50 mM NaCl, 1 mM DTT, 4% glycerol, room temperature, 30 min; GST-TFs on glutathione beads, 16-mer random dsDNA library, 0.1% formaldehyde crosslink after washing; high values mean tight binding
Settings in all cases: protein: recombinant; tags: N-terminal GST; dsDNA, one strand shown
[1] = target: ELF4 (Homo sapiens, UniProt Q99607 1-663)
Chain of ELF4 (Q99607 whole entry, the tested form may be a part): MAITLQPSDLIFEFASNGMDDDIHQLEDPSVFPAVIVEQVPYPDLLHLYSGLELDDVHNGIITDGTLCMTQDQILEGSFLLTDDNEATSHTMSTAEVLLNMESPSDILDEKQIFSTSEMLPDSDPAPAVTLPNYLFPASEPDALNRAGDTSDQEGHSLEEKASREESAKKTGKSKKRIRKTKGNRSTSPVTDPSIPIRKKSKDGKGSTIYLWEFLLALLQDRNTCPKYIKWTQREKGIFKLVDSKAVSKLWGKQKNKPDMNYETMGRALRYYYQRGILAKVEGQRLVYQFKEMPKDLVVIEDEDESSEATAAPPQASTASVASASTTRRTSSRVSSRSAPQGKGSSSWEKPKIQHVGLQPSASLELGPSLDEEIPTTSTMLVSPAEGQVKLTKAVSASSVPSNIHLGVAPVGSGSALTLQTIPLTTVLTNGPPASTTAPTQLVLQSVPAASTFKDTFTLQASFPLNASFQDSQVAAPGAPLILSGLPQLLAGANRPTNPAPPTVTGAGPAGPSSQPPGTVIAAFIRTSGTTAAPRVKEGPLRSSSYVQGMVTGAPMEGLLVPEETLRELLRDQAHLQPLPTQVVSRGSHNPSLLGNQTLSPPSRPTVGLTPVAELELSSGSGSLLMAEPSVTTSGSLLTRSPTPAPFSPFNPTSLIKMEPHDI
Summary of the method: (§1)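 Pools were built from human transcription factors expressed in yeast as GST fusions, captured on glutathione beads and DNA-barcoded, along with a tag-only sample. Incubation with 200 nmole of a 16-mer random double-stranded DNA library lasted 30 min at room temperature in Tris/NaCl/DTT/glycerol buffer, and was followed by washing, 0.1% formaldehyde crosslinking, proximity ligation, PCR amplification and Illumina NextSeq500 sequencing. Binding signal is the quotient of each hexamer's read frequency for a factor and its frequency for the tag-only sample.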

[2] = target: T1, ETV2 (Homo sapiens, UniProt O00321 1-342)
T1 sequence: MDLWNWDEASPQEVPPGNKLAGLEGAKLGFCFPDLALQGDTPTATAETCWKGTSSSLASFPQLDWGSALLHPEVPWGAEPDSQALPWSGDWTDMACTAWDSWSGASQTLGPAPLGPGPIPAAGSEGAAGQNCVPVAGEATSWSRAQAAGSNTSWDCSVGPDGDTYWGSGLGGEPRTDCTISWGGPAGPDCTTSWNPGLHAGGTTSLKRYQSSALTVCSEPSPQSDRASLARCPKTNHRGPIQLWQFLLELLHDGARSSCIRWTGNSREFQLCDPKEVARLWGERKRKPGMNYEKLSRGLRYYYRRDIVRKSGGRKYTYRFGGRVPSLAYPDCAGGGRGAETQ
Summary of the method: as §1

[3] = target: T2, ELF3 (Homo sapiens, UniProt P78545 1-371)
T2 sequence: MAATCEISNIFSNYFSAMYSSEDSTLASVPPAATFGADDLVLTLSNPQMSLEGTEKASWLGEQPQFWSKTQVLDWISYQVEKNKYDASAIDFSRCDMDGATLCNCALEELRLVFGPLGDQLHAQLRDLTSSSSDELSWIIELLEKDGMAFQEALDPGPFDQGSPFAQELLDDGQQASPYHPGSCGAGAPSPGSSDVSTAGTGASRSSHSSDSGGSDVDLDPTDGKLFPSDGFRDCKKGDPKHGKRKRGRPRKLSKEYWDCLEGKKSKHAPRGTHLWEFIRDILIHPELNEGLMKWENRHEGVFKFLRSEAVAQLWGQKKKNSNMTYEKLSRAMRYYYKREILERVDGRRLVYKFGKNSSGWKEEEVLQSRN
Summary of the method: as §1

[4] = target: ETV1 (Homo sapiens, UniProt P50549 1-477)
Chain of ETV1 (P50549 whole entry): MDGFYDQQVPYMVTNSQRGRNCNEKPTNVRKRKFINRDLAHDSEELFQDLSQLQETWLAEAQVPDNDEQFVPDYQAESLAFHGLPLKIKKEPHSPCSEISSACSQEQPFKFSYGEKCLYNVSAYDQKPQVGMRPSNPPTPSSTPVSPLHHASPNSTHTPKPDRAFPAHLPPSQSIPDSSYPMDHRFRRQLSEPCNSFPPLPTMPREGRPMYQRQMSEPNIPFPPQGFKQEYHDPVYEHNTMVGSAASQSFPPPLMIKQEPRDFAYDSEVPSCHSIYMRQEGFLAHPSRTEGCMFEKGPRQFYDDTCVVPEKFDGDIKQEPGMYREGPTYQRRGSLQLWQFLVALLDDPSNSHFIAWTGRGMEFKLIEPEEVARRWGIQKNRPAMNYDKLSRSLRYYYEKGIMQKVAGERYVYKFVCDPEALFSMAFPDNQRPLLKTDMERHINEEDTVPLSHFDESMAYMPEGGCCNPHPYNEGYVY
Summary of the method: as §1

[5] = target: T3, ERF (Homo sapiens, UniProt P50548 1-548)
T3 sequence: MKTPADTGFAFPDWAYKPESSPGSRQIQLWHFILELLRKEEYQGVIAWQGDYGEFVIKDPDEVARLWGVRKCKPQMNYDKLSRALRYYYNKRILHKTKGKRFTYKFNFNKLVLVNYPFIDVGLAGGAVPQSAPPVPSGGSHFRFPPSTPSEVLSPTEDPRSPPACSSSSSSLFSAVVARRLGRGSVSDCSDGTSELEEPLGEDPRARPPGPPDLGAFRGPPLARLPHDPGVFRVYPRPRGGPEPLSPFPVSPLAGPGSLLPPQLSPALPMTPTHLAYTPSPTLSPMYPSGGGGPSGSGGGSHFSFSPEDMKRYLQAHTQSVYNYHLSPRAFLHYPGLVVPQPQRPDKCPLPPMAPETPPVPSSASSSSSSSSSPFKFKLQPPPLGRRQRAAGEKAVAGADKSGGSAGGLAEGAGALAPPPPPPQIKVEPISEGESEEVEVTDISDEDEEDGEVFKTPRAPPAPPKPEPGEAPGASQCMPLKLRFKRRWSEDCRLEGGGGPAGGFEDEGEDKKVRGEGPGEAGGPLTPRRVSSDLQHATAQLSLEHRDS
Summary of the method: as §1

[6] = target: T4, ETV3L (Homo sapiens, UniProt Q6ZN32 1-361)
T4 sequence: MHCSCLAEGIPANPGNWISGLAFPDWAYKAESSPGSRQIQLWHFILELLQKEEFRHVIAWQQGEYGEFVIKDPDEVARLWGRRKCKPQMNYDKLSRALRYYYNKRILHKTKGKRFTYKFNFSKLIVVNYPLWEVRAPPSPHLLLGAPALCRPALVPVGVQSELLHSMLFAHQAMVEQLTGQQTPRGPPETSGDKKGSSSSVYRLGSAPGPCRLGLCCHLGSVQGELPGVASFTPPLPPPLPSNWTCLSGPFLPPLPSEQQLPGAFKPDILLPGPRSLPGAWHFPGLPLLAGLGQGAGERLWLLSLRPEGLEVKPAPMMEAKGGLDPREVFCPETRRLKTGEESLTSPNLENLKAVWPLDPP
Summary of the method: as §1

[7] = target: T5, ETS2 (Homo sapiens, UniProt P15036 1-469)
T5 sequence: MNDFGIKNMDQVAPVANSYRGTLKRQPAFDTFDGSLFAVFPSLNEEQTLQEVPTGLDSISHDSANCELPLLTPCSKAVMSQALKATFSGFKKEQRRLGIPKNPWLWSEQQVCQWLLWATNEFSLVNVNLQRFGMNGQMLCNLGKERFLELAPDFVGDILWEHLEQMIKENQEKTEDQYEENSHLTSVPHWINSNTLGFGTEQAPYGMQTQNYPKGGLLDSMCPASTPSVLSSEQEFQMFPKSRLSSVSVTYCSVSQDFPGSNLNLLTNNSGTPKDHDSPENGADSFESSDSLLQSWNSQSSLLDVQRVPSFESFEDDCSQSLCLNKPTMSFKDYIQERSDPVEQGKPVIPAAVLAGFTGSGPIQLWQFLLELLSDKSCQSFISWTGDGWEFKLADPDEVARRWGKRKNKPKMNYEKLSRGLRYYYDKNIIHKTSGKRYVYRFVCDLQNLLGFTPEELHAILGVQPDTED
Summary of the method: as §1

[8] = target: T6, ETV7 (Homo sapiens, UniProt Q9Y603 1-341)
T6 sequence: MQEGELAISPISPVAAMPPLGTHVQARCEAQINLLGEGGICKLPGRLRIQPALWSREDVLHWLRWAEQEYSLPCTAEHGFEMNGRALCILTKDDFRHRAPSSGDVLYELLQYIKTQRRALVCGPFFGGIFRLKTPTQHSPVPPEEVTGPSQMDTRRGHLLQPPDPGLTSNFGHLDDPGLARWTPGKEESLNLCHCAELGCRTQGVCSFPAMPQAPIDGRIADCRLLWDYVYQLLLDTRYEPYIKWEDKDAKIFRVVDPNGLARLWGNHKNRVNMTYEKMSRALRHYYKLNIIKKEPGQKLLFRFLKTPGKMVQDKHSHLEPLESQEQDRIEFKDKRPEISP
Summary of the method: as §1

[9] = target: T7, ETV3 (Homo sapiens, UniProt P41162-2 1-143)
T7 sequence: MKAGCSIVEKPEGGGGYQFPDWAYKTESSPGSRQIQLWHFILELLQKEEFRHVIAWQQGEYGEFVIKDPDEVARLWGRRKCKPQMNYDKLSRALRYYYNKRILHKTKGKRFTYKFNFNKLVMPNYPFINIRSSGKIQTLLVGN
Summary of the method: as §1

[10] = target: ETV6 (Homo sapiens, UniProt P41212 1-452)
Chain of ETV6 (P41212 whole entry): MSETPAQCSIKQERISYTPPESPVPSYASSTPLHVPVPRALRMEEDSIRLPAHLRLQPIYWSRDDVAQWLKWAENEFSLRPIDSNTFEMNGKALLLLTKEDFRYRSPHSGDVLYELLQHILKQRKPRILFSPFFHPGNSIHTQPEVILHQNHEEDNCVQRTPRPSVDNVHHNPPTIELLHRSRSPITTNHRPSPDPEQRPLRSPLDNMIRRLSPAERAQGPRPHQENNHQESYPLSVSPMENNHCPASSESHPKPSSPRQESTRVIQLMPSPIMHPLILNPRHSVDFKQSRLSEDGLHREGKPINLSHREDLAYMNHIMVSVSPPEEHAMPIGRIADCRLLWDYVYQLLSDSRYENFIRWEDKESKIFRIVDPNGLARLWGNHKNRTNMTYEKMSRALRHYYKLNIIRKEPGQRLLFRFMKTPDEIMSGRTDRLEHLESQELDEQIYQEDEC
Summary of the method: as §1

In the case of ACGATG, the binding signal [1] is reported as 1.12 fold enrichment (6-mer frequency, TF over GST control), the binding signal [2] is reported as 1.14 fold enrichment (6-mer frequency, TF over GST control) and the binding signal [3] is reported as 1.17 fold enrichment (6-mer frequency, TF over GST control). For the same sequence, the binding signal [4] was 1.12 fold enrichment (6-mer frequency, TF over GST control), the binding signal [5] was 1.09 fold enrichment (6-mer frequency, TF over GST control) and the binding signal [6] was 1.14 fold enrichment (6-mer frequency, TF over GST control). The binding signal [7] was 1.12 fold enrichment (6-mer frequency, TF over GST control), the binding signal [8] was 1.2 fold enrichment (6-mer frequency, TF over GST control) and the binding signal [9] was 1.08 fold enrichment (6-mer frequency, TF over GST control). The binding signal [10] was 1.06 fold enrichment (6-mer frequency, TF over GST control).
